For 40 compounds, growth results are on record in PubChem BioAssay (NCI).

This is part of a sample that, as a whole, favours compounds with a hit. Of some 83,000 tested, about 20% had one in any assay.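 Treatment: one concentration, 48 hours, 96-well format. Scoring: percent growth, with anything below 10 considered active.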 The source made the active and inactive calls.

The experiment concerns CCRF-CEM leukemia. The experiment is described as follows: NCI-60 one-dose screen, 48 h (100 = growth as untreated, 0 = no growth, -100 = all killed). The note with it: 10 µM unless noted. How it is done:
Growth inhibition of the CCRF-CEM human tumor cell line is measured as a screen for anti-cancer activity. Cells are grown in 96 well plates and exposed to the test compound for 48 hours. Compounds are tested at a single concentration, which is 10^-5 M for most compounds. The reported endpoint is percent growth (GI% or GIPRCNT), where numbers from 0 - 100% represent growth inhibition, and numbers from -100% - 0 represent cell death. For example, a value of 40 represents 60% growth inhibition. A value of 0 means no net growth occurred over the course of the experiment. A value of -40 indicates 40% of cells at the beginning of the experiment died by the end of the experiment. A value of -100 means all cells are dead at the end of the experiment.
NCI-60 Human Tumor Cell Lines Screen was performed using the standard one-dose NCI protocol, which is described in more detail at https://dtp.cancer.gov/discovery_development/nci-60/default.htm.
Compounds with GIPRCNT values below 10 were considered active. Activity score was based on GIPRCNT using the following formula: […]
Score is 0 for GIPRCNT values of 100 or above, 50 for GIPRCNT values of 0, and 100 for GIPRCNT values of -100.
For `Cc1cc(C)n(-c2nnc3n2N=C(c2ccc(-c4ccccc4)cc2)CS3)n1`, the growth is 28.1% (inactive).
For `Cc1csc(NC(c2ccccc2)c2c(C)nc3ccccn23)n1` (stereo not given) the value was 101% (inactive); for `O=c1[nH]c(Nc2ccc(S(=O)(=O)O)cc2)nc2nc(Nc3ccc(NC(=S)Nc4ccccc4)cc3)nc(-c3ccc(O)cc3O)c12`, 94.5% (inactive).
For `O=C(N/N=C/C=C\c1ccccc1)C(=O)N/N=C/C=C/c1ccccc1` the value was 108% (inactive).
For `COc1ccc(/C=C2\Oc3cc(OCCCN4CCCC4)ccc3C2=O)cc1` the value was 52.3% (inactive); for `Cc1cc(C(C)(C)C)ccc1S`, 96% (inactive); for `COc1ccc(-c2nc(N3CCCC3=O)sc2Br)cc1OC`, 96.4% (inactive).
As to `COc1ccc(-n2c(=O)sc3c(Cl)nc(C)nc32)c(OC)c1`, the growth was 55.9% (inactive).
The same measure for `O=C1Nc2ccc3c(c2/C1=C\c1cc2c(cc1Br)OCO2)OCO3`: 10% (active).
For `S=C(S)NCCc1c[nH]c2ccccc12`, the growth is 81.5% (inactive).
As to `COc1cc(/C=C/c2cc(/C=C/c3ccc(O)c(OC)c3)n(C(N)=O)n2)ccc1O`, the growth is -22.9% (active).
For the compound `CCCCCCCCCCCCCCCCCCNC(=O)[C@H]1CSC(c2cccs2)N1` (stereo not given in full), the growth is -33.4% (active).
For `Cc1ccc(Nc2nnc(-c3ccc(Cl)cc3)o2)c(C)c1` the value was 83.3% (inactive).
In the case of `COc1cc(/C=C/C(=O)c2ccc(Nc3ncnc4cc(OC)c(OC)cc34)cc2)cc(OC)c1`, the growth is 63.2% (inactive).
For `Cc1ccc(S(=O)(=O)NCCNc2cc(-c3cn(C(C)(C)C)nc3-c3cccc(O)c3)ccn2)cc1`, the growth was 60.7% (inactive).
The same measure for `CC1=C(C#N)C(=O)NC(C)C1` (stereo not given): 102% (inactive).
The same measure for `COC(OC)c1ccccc1`: 119% (inactive).
The same measure for `COc1ccc(C(=O)c2cc(OC)c3c(c2)OCO3)cc1O`: 16.5% (inactive).
For the compound `COc1cc2c(c(OC)c1OC)-c1ccc(N)c(=O)cc1[C@@H](NC(C)=O)CC2`, the growth was 21.6% (inactive).
The same measure for `COc1c2occc2c(OC)c2c(=O)c(-c3cc(-c4ccc(F)cc4)c(C#N)c(N)n3)c(C)oc12`: 16% (inactive); for `N#Cc1ccc(N2Cc3ccccc3OC3=C2C(=O)c2c(O)ccc(O)c2C3=O)cc1`: -8.98% (active).
The same measure for `O=C(CCl)N(C1CCCCC1)C1CCCCC1`: 42.6% (inactive); for `Cn1c(=O)c2[nH]c(C3CC=CCC3)nc2n(C)c1=O` (stereo not given): 104% (inactive); for `CN(C)c1nc2c(N)ncnc2n1C1OC(CO)C(O)C1O` (stereo not given): 105% (inactive).
For `NC(=S)N/N=C1\CCCC(C(F)(F)F)C1` (stereo not given), the growth was 45.5% (inactive).
For `Cc1ccc(S(=O)(=O)c2nc(-c3ccccc3)oc2S(C)(=O)=O)cc1` the value was 0.985% (active); for `COc1ccc(-c2cc(-c3ccccc3)nc(SCCCC(=O)NO)n2)cc1OC`, 6.42% (active).
For `CC(C)CSc1nc(NN)c(C#N)c(-c2ccccc2)n1` the value was 97.4% (inactive).
Turning to `O=S(=O)(CC(O)(c1ccccc1)c1ccccc1)CC(O)(c1ccccc1)c1ccccc1`, the growth is 64.8% (inactive).
Take `O=C1/C(=C/c2ccc(Cl)cc2)CN(C(=O)CCN2CCC(=NO)CC2)C/C1=C\c1ccc(Cl)cc1`: the growth is -23.3% (active).
For `CC(C)c1ccc2occ(C=C3C(=O)NC(=O)NC3=O)c(=O)c2c1`, the growth was 77.8% (inactive).
In the case of `CN1CCN(CCCOc2ccc3nc(Nc4ccc(Cl)c(C(F)(F)F)c4)ccc3c2)CC1`, the growth is 17.6% (inactive).
Take `COc1ccc(C2C=C(c3ccc(Cl)cc3)N=C3SC=C(C)N32)c(Br)c1` (stereo not given): the growth was 7.84% (active).
For `NC(=N\N=C/c1ccc(O)cc1)/C(N)=N\N=C/c1ccc(O)cc1` the value was 10.8% (inactive); for `C=C(C)[C@@H]1CC[C@]2(C(=O)N3CCNCC3)CC[C@]3(C)[C@H](CC[C@@H]4[C@@]5(C)C/C(=C/c6ccncc6)C(=O)C(C)(C)[C@@H]5CC[C@]43C)[C@@H]12`, 101% (inactive).
On to `CCOC(=O)CN1/C(=N/c2sc3c(c2C(=O)OCC)CCN(C(=O)OCC)C3)SC(=O)/C1=C\C(=O)OC`, for which the growth was 27.7% (inactive).
For `O=C(Nc1ccc(Cl)c(Cl)c1)NS(=O)(=O)c1cnccc1Oc1ccc(F)cc1` the value was 2.81% (active); for `CC(C)(C)n1cc(-c2ccnc(NCCCNS(=O)(=O)c3ccc(Cl)cc3)c2)c(-c2cccc(O)c2)n1`, 8.5% (active).
On to `O=C(O)c1cn(C2CC2)c2cc(N3CCN(C(=O)/C=C/c4ccc(Cl)cc4)CC3)c(F)cc2c1=O`, for which the growth was 64.8% (inactive).
Turning to `CCc1ccc(-c2ccc(=O)n(-c3ccc(S(N)(=O)=O)cc3)n2)cc1`, the growth was 27.9% (inactive).
